# Results published in PubChem BioAssay AID1259418 (Broad Institute, 2018).
# The whole screen tested about 3,400 compounds, of which about 840 (25%) were called active. Roughly 11% stayed inconclusive and do not appear here.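 How the source made its calls: active means fitted half-maximal concentration of signal decrease at or below twice the sample's top tested concentration; inconclusive means flat curve between -70 and -30 percent, or poor fit; inactive means flat within 30 percent, signal rise, or potency above limit.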 The list is a sample of the results. Potency and affinity values are given separately.
# Experiment: T. gondii growth inhibition with IFN-gamma, dose response, cell-based, ME49Luc, HeLa, luciferase, 72 h (AID 1259418)
# Conditions: T. gondii ME49Luc in IFN-y HeLa, active compounds read low, -100% = high-dose IFN-γ control wells; at 19.5 µM unless noted
row,SMILES,max activity
1,Cc1ccc2c(c1C)-n1cccc1C1(CCN(C(=O)Cc3cccs3)CC1)N2,6.55% [at 0.16 µM] (inactive)
2,COc1ccc(-c2nc(Nc3cccc(Cl)c3C)c3ccccc3n2)cc1,25.3% (inactive)
3,Cc1ccc(-c2coc(-c3ccc(NC(=O)Nc4cccc(Br)c4)cc3)n2)cc1,22.7% [at 0.16 µM] (inactive)
4,Cc1ccccc1-c1noc(-c2nnn(Cc3nc(-c4cccc(Cl)c4)oc3C)c2C)n1,-11.4% [at 0.16 µM] (inactive)
5,Cc1cc(C2CCCN2Cc2cn(C(C)C)c3ccccc23)on1 (configuration not stated),5.01% (inactive)
6,Cc1noc(C)c1C1CCCN1Cc1cn(C(C)C)c2ccccc12 (configuration not stated),17.5% [at 10 µM] (inactive)
7,Clc1ccc(CSc2nc(NC3CCCCC3)c3ccccc3n2)cc1,26.1% [at 2.6 µM] (inactive)
8,CC(C)c1ccc(S(=O)(=O)N2CCC3(CC2)NCCN=C3NC2CCCC2)cc1,-14.4% [at 10 µM] (inactive)
9,CC(C)c1ccc(S(=O)(=O)N2CCC3(CC2)NCCN=C3NC2CCCCC2)cc1,20% [at 0.16 µM] (inactive)
10,CC(C)c1ccc(S(=O)(=O)N2CCC3(CC2)NCCN=C3NC2CCCCCC2)cc1,17.1% [at 0.16 µM] (inactive)
11,Cc1ccc(-c2coc(-c3ccc(NC(=O)Nc4ccc(Cl)cc4)cc3)n2)cc1,13.9% [at 0.16 µM] (inactive)
12,Cc1ccc(C)c(-c2coc(-c3ccc(NC(=O)Nc4ccc(C)c(F)c4)cc3)n2)c1,15% (inactive)
13,CCc1ccccc1Nc1ncnc2c1cnn2-c1ccc(OC)cc1,48.9% (inactive)
14,Clc1ccc(-c2nc(N3CCN(c4ccccn4)CC3)c3ccccc3n2)cc1,-23.4% [at 1.35 µM] (inactive)
15,COc1ccc(-c2nc(NCc3cccc(OC)c3)c3ccccc3n2)cc1,17.2% (inactive)
16,CCc1ccccc1NC(=O)N1CCN(Cc2nc(-c3ccc(C)cc3)oc2C)CC1,29.1% [at 10 µM] (inactive)
17,COc1ccc(-c2nc3c(s2)CN(C(=O)Nc2ccc(Cl)cc2)CC3)cc1OC,10.2% [at 0.16 µM] (inactive)
18,CCOC(=O)CSC1=Nc2ccccc2C2=NC(CC(=O)NC3CCCCC3)C(=O)N12 (configuration not stated),-18.7% [at 10 µM] (inactive)
19,O=C1CCc2cc(S(=O)(=O)N3CCC(Cc4ccccc4)CC3)cc3c2N1CCC3,11.4% [at 1.35 µM] (inactive)
20,O=C1CCc2cc(S(=O)(=O)NCc3ccccc3Cl)cc3c2N1CCC3,22.6% [at 2.6 µM] (inactive)
21,CC1Cc2ccccc2N1S(=O)(=O)c1cc2c3c(c1)CCC(=O)N3CCC2 (configuration not stated),-11.1% [at 0.35 µM] (inactive)
22,O=C1CCc2cc(S(=O)(=O)N3CCCc4ccccc43)cc3c2N1CCC3,-12% [at 0.35 µM] (inactive)
23,O=C1CCc2cc(S(=O)(=O)NCc3cccs3)cc3c2N1CCC3,24.5% (inactive)
24,O=C1CCc2cc(S(=O)(=O)NCCC(c3ccccc3)c3ccccc3)cc3c2N1CCC3,9.16% (inactive)
25,Cc1ccc(C2=NC3(CCN(CC(=O)Nc4c(C)cccc4C)CC3)NC2=O)cc1,10.4% [at 0.16 µM] (inactive)
26,COc1ccc2c(c1)NC1(CCN(C(=O)CCC3CCCC3)CC1)c1cccn1-2,10.2% [at 0.16 µM] (inactive)

row,SMILES,max activity
1,COc1ccc(C)cc1NC(=O)N1CCc2nc(-c3ccc(C)cc3)sc2C1,-14.6% [at 0.16 µM] (inactive)
2,CCOc1ccc(CCNc2nc(-c3ccc(OC)cc3)nc3ccccc23)cc1,-9.19% [at 0.35 µM] (inactive)
3,CCc1cc2c(N3CCC(C(N)=O)(N4CCCCC4)CC3)ncnc2s1,-27.2% (inactive)
4,CCOC(=O)CCNC(=O)Nc1ccc(-c2nc(-c3ccccc3)co2)cc1,-13.1% [at 1.35 µM] (inactive)
5,COC(=O)c1ccc(NC(=O)COc2nc(C)nc3ccccc23)cc1,16% [at 2.6 µM] (inactive)
6,O=C(c1ccco1)N1CCC2(CC1)Nc1cc(F)ccc1-n1cccc12,7.86% [at 0.16 µM] (inactive)
7,O=C(c1ccco1)N1CCN(c2nc(-c3ccc(Cl)cc3)nc3ccccc23)CC1,16.5% [at 0.35 µM] (inactive)
8,Cc1ccc2c(c1C)-n1cccc1C1(CCN(C(=O)c3ccc(Cl)cc3)CC1)N2,-11.9% [at 0.16 µM] (inactive)
9,O=C(CC1Nc2c3ccccc3nc(=S)n2C1=O)NCCC1=CCCCC1 (configuration not stated),25.3% [at 0.68 µM] (inactive)
10,Cc1ccc(CSC2=Nc3ccccc3C3=NC(CC(=O)NCc4ccco4)C(=O)N23)cc1 (configuration not stated),10.3% [at 0.35 µM] (inactive)
11,CC(C)(C)c1ccc(CSC2=Nc3ccccc3C3=NC(CCC(=O)NCc4ccco4)C(=O)N23)cc1 (configuration not stated),15.7% [at 0.16 µM] (inactive)
12,O=C(CC1N=C2c3ccccc3N=C(SCc3ccccc3F)N2C1=O)NCc1ccco1 (configuration not stated),-17.8% (inactive)
13,Cc1ccc(CSC2=Nc3ccccc3C3=NC(CCC(=O)NCc4ccco4)C(=O)N23)cc1 (configuration not stated),39.1% (inactive)
14,Cc1nc(OCC(=O)Nc2cccc(Cl)c2)c2ccccc2n1,-6.84% [at 0.35 µM] (inactive)
15,Cc1ccc(C)c(-c2coc(-c3ccc(NC(=O)C(C)(C)C)cc3)n2)c1,13.3% [at 0.16 µM] (inactive)
16,COCCN1CCN(S(=O)(=O)c2ccccc2)Cc2cccnc21,18.1% (inactive)
17,CCOC(=O)c1ccccc1NC(=O)COc1nc(C)nc2ccccc12,26.7% [at 10 µM] (inactive)
18,COc1ccc(C)cc1NC(=O)COc1nc(C)nc2ccccc12,17.5% [at 0.68 µM] (inactive)
19,Cc1cc(C)cc(NC(=O)COc2nc(C)nc3ccccc23)c1,-16.7% [at 5 µM] (inactive)
20,COc1ccc(OC)c(NC(=O)COc2nc(C)nc3ccccc23)c1,27.6% [at 2.6 µM] (inactive)
21,Cc1cc(C)c(NC(=O)COc2nc(C)nc3ccccc23)c(C)c1,-16.7% [at 0.68 µM] (inactive)
22,CCc1cccc(C)c1NC(=O)COc1nc(C)nc2ccccc12,13.2% [at 0.68 µM] (inactive)
23,Cc1nc(OCC(=O)Nc2cccc(Br)c2)c2ccccc2n1,18% [at 0.35 µM] (inactive)
24,COC(=O)c1ccc(Cl)cc1NC(=O)COc1nc(C)nc2ccccc12,29% [at 0.16 µM] (inactive)
25,CCOc1cccc(CC(=O)N2CCC3(CC2)Nc2cc(F)ccc2-n2cccc23)c1OCC,11.6% [at 0.35 µM] (inactive)
26,O=C(NCCc1csc(-c2ccccc2)n1)[C@H]1CSCN1C(=O)Cc1ccc(F)cc1,10.7% [at 10 µM] (inactive)

row,SMILES,max activity
1,Cc1ccc(C)c(-c2coc(-c3ccc(NC(=O)NCc4ccc(F)cc4)cc3)n2)c1,-8.97% [at 1.35 µM] (inactive)
2,CCOc1ccc(C(=O)N2CCC3(CC2)Nc2ccc(C)c(C)c2-n2cccc23)cc1,-13.2% (inactive)
3,Cc1cccc(C(=O)Nc2c(C(=O)NCc3ccccn3)[nH]c3ccccc23)c1,17.8% [at 2.6 µM] (inactive)
4,CN(C)CCN1CCC2(CCCN(C(=O)C3CCOC3)C2)C1=O (configuration not stated),39.4% (inactive)
5,Cc1cccc(-c2nc(Cn3nnc(-c4nc(-c5ccccc5C)no4)c3C)c(C)o2)c1,5.08% [at 0.35 µM] (inactive)
6,O=C(Nc1ccc(-c2nc(-c3cccc(Br)c3)co2)cc1)c1ccco1,21.7% (inactive)
7,O=C(NCCc1csc(-c2ccccc2)n1)[C@H]1CCCN1C(=O)COc1ccccc1,-18.8% (inactive)
8,Cc1nc(OCC(=O)Nc2ccccc2)c2ccccc2n1,12.4% [at 0.16 µM] (inactive)
9,Cc1nc(OCC(=O)Nc2ccc(F)cc2)c2ccccc2n1,17.7% [at 10 µM] (inactive)
10,COc1cc(NC(=O)COc2nc(C)nc3ccccc23)cc(OC)c1,-12.3% [at 0.35 µM] (inactive)
11,CCc1nc(OCC(=O)NCc2ccc3c(c2)OCO3)c2ccccc2n1,11.9% [at 0.35 µM] (inactive)
12,Cc1nc(OCC(=O)Nc2ccc(Cl)cc2F)c2ccccc2n1,-13% [at 0.16 µM] (inactive)
13,Cc1nc(OCC(=O)Nc2ccc(F)cc2F)c2ccccc2n1,-20.9% [at 1.35 µM] (inactive)
14,COc1ccc(NC(=O)COc2nc(C)nc3ccccc23)cc1,19.3% [at 0.68 µM] (inactive)
15,Cc1nc(OCC(=O)Nc2ccc3c(c2)OCO3)c2ccccc2n1,12.1% [at 5 µM] (inactive)
16,O=C(Cc1ccc(F)cc1)N1CCC2(CC1)Nc1cc(F)ccc1-n1cccc12,16% [at 0.16 µM] (inactive)
17,O=C(NCc1ccccc1)Nc1ccc(-c2nc(-c3ccccc3)co2)cc1,42.6% (inactive)
18,CCCc1cc(C2CCCN2C(=O)Cn2nc(C(F)(F)F)cc2C)no1 (configuration not stated),9.64% [at 1.35 µM] (inactive)
19,Cc1cc(C2CCCN2C(=O)Cn2nc(C(F)(F)F)c3c2CCCC3)on1 (configuration not stated),-9.58% [at 0.16 µM] (inactive)
20,CC(C)c1cc(C2CCCN2C(=O)Cn2nc(C(F)(F)F)c3c2CCCC3)on1 (configuration not stated),9.58% [at 2.6 µM] (inactive)
21,CCc1cc(C2CCCN2C(=O)Cn2nc(C(F)(F)F)c3c2CCCC3)on1 (configuration not stated),14.3% [at 0.16 µM] (inactive)
22,Cc1cc(C2CCCN2C(=O)Cn2nc(C(F)(F)F)cc2C)no1 (configuration not stated),11.8% [at 2.6 µM] (inactive)
23,CC(C)c1cc(C2CCCN2C(=O)Cn2nc(C(F)(F)F)c3c2CCCC3)no1 (configuration not stated),6.95% [at 0.16 µM] (inactive)
24,COCCCNC(=O)Cn1c(=O)c(S(=O)(=O)c2ccccc2)cc2ccccc21,-8.44% [at 0.35 µM] (inactive)
25,Cc1ccc(-c2nc3c(s2)CN(S(=O)(=O)c2ccc(Cl)cc2)CC3)cc1,6.55% [at 10 µM] (inactive)
